The panel holds about 83,000 compounds, 20% with a hit somewhere; the sample as a whole holds those more often.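 Compound tested at a single concentration for 48 hours in 96-well plates; a percent growth value below 10 was scored as active.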 The source made the active and inactive calls.
test system: LOX IMVI melanoma; assay: NCI-60 one-dose screen, 48 h (100 = growth as untreated, 0 = no growth, -100 = all killed); conditions: 10 µM unless noted

SMILES	growth
CCOC(=O)C1=C(C(F)(F)F)NC(=S)NC1CN1C(=O)c2ccccc2C1=O (stereo not given)	105% (inactive)
CC(=O)NCCN	93.3% (inactive)
COc1ccc(Cn2cc3c(c2)-c2oncc2CC3)cc1OC	37.3% (inactive)
Cc1ccc(C(=O)Nc2ccc(CN3CCN(C)CC3)c(C(F)(F)F)c2)cc1C#Cc1cncc2ncccc12	-79% (active)
Cc1nc2c(nnn2-c2ccccc2)c2nc(-c3ccc(Cl)cc3)oc(=O)c12	96.9% (inactive)
CC(=O)Nc1nc(C)c(C(=O)N/N=C/c2cccs2)s1	93.2% (inactive)
CCCC(CCC)Oc1ccc(CCCC2=C(O)c3ccccc3C(=O)C2=O)cc1	5.38% (active)
COc1ccc(-c2cc(C#N)c(NNC(C)=O)[nH]2)cc1	103% (inactive)
CCCCCCCCCCCCCCCCCC(=O)Nc1ccc(O)cc1	96.9% (inactive)
COc1ccc2c(N)ncc(C#Cc3cc(C(=O)Nc4ccc(CN5CCN(C)CC5)c(C(F)(F)F)c4)cnc3C)c2c1	-71.4% (active)
COC(=O)C1CC(=O)N(C(=O)Nc2ccc(Cl)cc2Cl)C1 (stereo not given)	96.8% (inactive)
COC(=O)CC(=O)C(=O)OC	55.1% (inactive)
COc1ccc(C2=NN(C(=O)c3cc(-c4ccc(C)cc4)nc4ccccc34)C(c3cc(-c4ccccc4)nn3-c3ccccc3)C2)cc1 (stereo not given)	80.6% (inactive)
O=C(Nc1cccc(Cn2c(=O)[nH]c3ccc(Oc4ncccn4)cc3c2=O)c1)c1ccc(Cl)cc1	66.5% (inactive)
CC(=O)Nc1ccc(CC#N)cc1Br	106% (inactive)

From PubChem BioAssay (NCI)
